PubChem BioAssay AID602127 (Broad Institute, 2011)
Measured potencies and affinities stand elsewhere. Activity calls are given as the source filed them.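 How the source made its calls: active means every repeat test judged active, meaning a falling signal with potency within twice the top valid dose; inconclusive means repeat tests disagree on the call; inactive means every repeat test inactive, including signal moving upward.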

Target: Cyclin-dependent kinase 2 (Homo sapiens) (UniProt P24941)
Test: CDK2 kinase inhibitors, off-target check, dose response, selectivity assay for Dyrk1A inhibitor project, biochemical, cherry-picked samples (AID 602127)
Details: CDK2/cyclin A kinase, ADP-Glo luminescence, 60 min; series mostly up to 10 µM; activity change, negative = inhibition: at the top concentration

Activity change, negative = inhibition, inactive:
CC1Cc2ccccc2N1c1ncnc2nc[nH]c12 (centres undefined) -5.61%
c1coc(CCNc2ncnc3ccc(-c4ccc5c(c4)OCO5)cc23)c1 2.36%
Clc1ccc(CNc2nccc(-c3ccc4[nH]ncc4c3)n2)cc1Cl -6.13%
c1cncc(CNc2cc(-c3ccc4c(c3)OCO4)ncn2)c1 -0.949%
N#Cc1c(C(F)(F)F)cc(-c2cccc(Cl)c2)[nH]c1=O 1.81%
CC(=O)Nc1ccc(SCc2ncc(-c3ccccc3)o2)cc1 -20.5%
Clc1cc(Cl)cc(CNc2ncncc2-c2ccc3c(c2)OCO3)c1 6.67%
c1nc(NCC2CCCOC2)c2cc(-c3ccc4c(c3)OCO4)ccc2n1 (centres undefined) -7.3%
Cc1ccc(CNc2ncnc3ccc(-c4ccoc4C)cc23)o1 15.1%
CCN1CCN(Cc2ccc(NC(=O)c3ccc(C)c(NC(=O)N4CCNC4=O)c3)cc2C(F)(F)F)CC1 -7.15%
CSCC(=O)Nc1nc(-c2ccc3c(c2)OCCO3)cs1 -13.3%
COc1ccc(-c2cc(NCCc3ccncc3)n3ncnc3n2)cc1 -20.4%
O=C(CSc1nnnn1-c1ccc(O)cc1)Nc1ccc(N2CCOCC2)c(Cl)c1 -8.88%
Cc1occc1CNc1ncnc2ccc(-c3ccc4c(c3)OCO4)cc12 -0.879%
COc1cccc(Nc2nc(-c3ccc(O)cc3)cs2)c1 -12.6%
O=C(Nc1nc(-c2ccc3c(c2)OCCO3)cs1)c1ccco1 1.2%
c1cncc(CNc2ccnc(-c3ccc4cn[nH]c4c3)n2)c1 2.85%
COc1ccc(-c2nccc(NCc3ccc(C)cc3)n2)cc1 -10.5%

outcome, inactive:
CCOC(=O)c1ccc(-c2ccc3ncnc(NCc4ccc(C)o4)c3c2)o1
